Source: PubChem BioAssay (National Center for Advancing Translational Sciences (NCATS))
Compounds with a hit are over-represented: about 8% of the library has one in this group of screens.
RORg inh = inhibitors of mouse ROR gamma transcriptional activity; P51450; Drosophila S2 Gal4-RORgamma UAS-luciferase reporter, 20 h; Potency, µM (titrated, usually from 53.6 µM), for inactives: at the highest dose activity change, negative = inhibition, usual class: inhibitors; actives 5.4% (n = 310,000); AID 2551; also: potency is read from the fitted curve at half-maximal effect; nearly all actives have a fitted effect of over 60% in size
Target sequence (P51450 whole entry, looked up, the tested form may be a part): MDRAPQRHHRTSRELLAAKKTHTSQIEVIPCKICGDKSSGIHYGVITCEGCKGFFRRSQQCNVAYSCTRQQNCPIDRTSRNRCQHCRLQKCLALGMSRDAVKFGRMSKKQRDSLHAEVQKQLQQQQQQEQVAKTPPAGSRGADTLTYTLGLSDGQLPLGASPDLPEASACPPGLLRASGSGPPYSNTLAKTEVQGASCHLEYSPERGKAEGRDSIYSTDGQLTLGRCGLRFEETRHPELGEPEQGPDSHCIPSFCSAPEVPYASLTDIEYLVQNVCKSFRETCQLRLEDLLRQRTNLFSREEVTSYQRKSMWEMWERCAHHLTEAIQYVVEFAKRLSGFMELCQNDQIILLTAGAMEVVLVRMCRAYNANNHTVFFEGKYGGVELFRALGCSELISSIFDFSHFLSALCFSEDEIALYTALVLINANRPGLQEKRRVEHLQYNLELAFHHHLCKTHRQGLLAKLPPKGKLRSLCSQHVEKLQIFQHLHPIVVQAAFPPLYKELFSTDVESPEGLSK
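In this cell-based reporter format, copper sulfate (700 uM final) drives Gal4–ROR gamma fusion expression from a metallothionein promoter in Drosophila Schneider cells; compounds preincubated 1 hr, reporter read after 20 hr at ambient temperature.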
ELG1 DNA repair = blocks ELG1-dependent DNA repair in HEK293T cells. HEK293T ELG1-luciferase reporter, luminescence, 16 h; DNA damage induced by 5-fluorouridine. Potency, µM (doses to about 46.1 µM), for the others: at the highest dose activity change, negative = inhibition, usual class: inhibitors. actives 2.3% (n = 330,000). AID 504467; also: potency is read from the fitted curve at half-maximal effect; nearly all actives have a fitted effect of over 55% in size
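Step one: seed 2,000 cells per well. Step two: pin-transfer compound or DMSO alongside 5-fluorouridine. Step three: incubate 16 hr, 37 °C, 5% CO2. Step four: add ONE-Glo, wait 30 min, read luminescence.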
Coupling enz = coupling enzyme interference in Giardia aldolase counter-screen | coupling enzyme system counterscreen, AmpLite Red fluorescence | activity change, negative = inhibition, % at 58.2 µM, hits read low | actives 0.67% (n = 290,000) | AID 2472; in the data active = activity change below about -30%
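Coupling enzymes only (glyceraldehyde-3-phosphate) + compound, at 57.5 uM final, 10 min RT; add substrate/coupling/AmpLite Red mix, 20 min RT; fluorescence ex 525/em 598 nm. Actives flag coupling-system interference.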
VP16 counter = Gal4-VP16 reporter inhibition counter-screen | Drosophila S2 Gal4-VP16 UAS-luciferase, luminescence, 20 h | Potency, µM (doses to about 53.6 µM), inactives show at the top dose activity, negative = inhibition, most hits filed as inhibitors | actives 3.5% (n = 310,000) | AID 2546;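 also: Gal4-VP16 expression switched on by copper sulfate through the metallothionein promoter; potency is read from the fitted curve at half-maximal effect; nearly all actives have a fitted effect of over 50% in size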
TSHR antag = human thyrotropin receptor antagonism | P16473 | TSHR-expressing cells, TSH-stimulated cAMP HTRF, 2 h; stronger effect = lower value | activity change, negative = inhibition, % at 11.5 µM | actives 0.2% (n = 330,000);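 active = activity change below a set negative limit, meaning inhibition stronger than a set level, cut at about -70% in these data; inconclusive = activity change between two set negative limits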
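Competitive HTRF cAMP read-out (cryptate anti-cAMP antibody, cAMP-d2; 30 min, room temperature) in freshly harvested TSHR cells. Compounds added before TSH at EC80 (4nM final), followed by 2 hours' incubation at 37 deg C.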
Starred values were filed as active, the others as inactive; ? = inconclusive; · = no result given. Unless noted, calls follow the shape of the dose curve; as a rule, active = well fitted curve in the direction sought with a large enough effect; inconclusive = small, poorly fitted or top-dose-only effect, or another doubt; inactive = no such curve, though single readings can be large; an effect the other way counts as inactive or inconclusive. % is scaled to controls: 0 for no effect and ±100 for the full control effect.

SMILES	RORg inh	ELG1 DNA repair	Coupling enz	VP16 counter	TSHR antag
CCCc1nc2oc3c(NCC(C)O)ncnc3c2c2c1CCCC2 (stereo not given)	18.9%	23.1µM*	-1.5	-8.9%	-0.6
Cc1ccc(S(=O)(=O)Nc2cccc3cccnc23)cc1	1.12µM*	?	-13.6	1.78µM*	-4.9
Cn1c(N)c(C(=O)COC(=O)/C=C/c2ccccc2)c(=O)n(C)c1=O	·	-0.6%	·	·	80.3
CCc1nnc(NC(=O)CSc2ncc(-c3ccccc3)n2CC)s1	11.2µM*	-15.2%	3.4	?	-1.0
O=C(COC(=O)c1ccc(Br)o1)NCc1ccccc1Cl	·	7.6%	·	·	3.9
CC(C)(C)c1ccc(C(=O)N2CCCCCC2=O)cc1	?	?	-4.2	2.24µM*	15.4
CC1(C)CC2=C(CO1)C(=S)NC(c1ccccc1)N2CC1CCCO1 (stereo not given)	15.8µM*	6.2%	-3.8	?	-0.7
COc1ccc(CCNc2oc(COc3ccc(Br)cc3)nc2C#N)cc1OC	7.9%	20.6µM*	1.4	-27.6%	-30.3
O=C(NCC(c1cccnc1)N1CCN(c2ccc(F)cc2)CC1)c1ccccc1 (stereo not given)	17.9%	-17.8%	1.7	0.4%	-4.7
CNC1=C(Cl)C(=O)c2ccncc2C1=O	2.82µM*	·	-23.8	5.62µM*	·
CC(Oc1ccccc1)C(=O)N=C1SC2CS(=O)(=O)CC2N1Cc1ccccc1 (stereo not given)	36.7%	10.3%	-0.7	-0.4%	2.6
COC(=O)NNC(=S)Nc1ccc(Br)cc1	14.1µM*	13.4%	0.1	-14.6%	-3.1
CCOc1ccccc1OCCCC(=O)NNC(=O)c1ccc(F)cc1	·	?	·	·	-15.2
C=CCn1c(SCC(=O)Nc2ccc(-c3nc4ccc(C)cc4s3)cc2)nnc1-c1ccccc1	14.1µM*	?	3.9	12.6µM*	7.0
CCOc1ccc(/C=C/C(=O)c2cccs2)cc1	22.4µM*	·	0.5	-21.3%	·
O=C(/C=C/c1ccco1)NC(=S)Nc1ccccc1N1CCCC1	?	-6.5%	-12.1	?	-7.6
COc1cccc(CNc2ccc3[nH]c(=O)[nH]c3c2)c1OCc1ccccc1F	?	9.2µM*	4.3	-13.9%	20.1
CCOC(=O)c1cc(-c2ccccc2)n(CCC(=O)O)c1C	17.8%	-7.7%	4.3	-5.5%	-4.7
COc1ccc(S(=O)(=O)Nc2cccc3c2O[C@H](CN(C)C(=O)NC2CCCCC2)[C@@H](C)CN([C@H](C)CO)C3=O)cc1	·	1.1%	·	·	-9.9
O=C(Cc1ccccc1)Nc1ccccc1C(=O)N1CCN(c2ccccc2)CC1	?	-2.3%	1.2	2.8%	-3.4
COC(=O)c1sc2ccccc2c1-n1cccc1C(=O)C(=O)Nc1ccccc1	1.3%	-11.2%	0.6	11.8%	0.5
CCN(c1ccccc1C)S(=O)(=O)c1cc2c3c(c1)CCC(=O)N3CCC2	-23.3%	3.9%	·	-3.3%	0.3
CC1=Nc2ccc3ccccc3c2C1(C)C	7.94µM*	16.2%	0.4	-22.9%	-8.4
CC(C)(C)c1ccc(/C=N/Nc2nncn2N)cc1	-33.0%	?	0.4	?	15.5
N=c1n(CCN2CCOCC2)c2ccccc2n1CC(=O)c1ccc(Cl)c(Cl)c1	?	?	-30.9*	3.98µM*	-0.2
SMILES	RORg inh	ELG1 DNA repair	Coupling enz	VP16 counter	TSHR antag
CCOC(=O)N1CCN(c2nc(-c3ccccc3)c3ccccc3n2)CC1	3.5%	-9.3%	2.5	7.8%	-0.1
C=CC[C@@H](CC(=O)N(CCO)Cc1ccccc1)C(=O)N[C@H](COC(=O)[C@@H](CC=C)Cc1ccc(F)cc1)Cc1c[nH]c2ccccc12	·	20.6µM*	·	·	-6.6
CC1(C)CC(=O)C2=C(C1)Nc1ccccc1NC2	12.6µM*	1.3%	-20.6	6.3%	-11.9
CN(C)C(=O)CSc1nc2ccccc2n1Cc1ccccc1	25.9%	11.5%	1.1	-7.9%	42.9
COc1ccc(OCc2cccc(C(=O)NN)c2)cc1	14.1µM*	?	1.3	?	26.6
O=C(NCc1ccccn1)c1nc(-c2ccc(C(F)(F)F)cc2)no1	10.6%	11.0%	3.8	-13.0%	9.1
